Out of some 350,000 compounds screened, about 7,000 (2%) were called active. This excerpt belongs to a sample that is enriched for actives. Unmarked numbers belong to inactive results. Cut-off read from the data, not from the text of the source: active = activation above about 40%; inconclusive = no clear call, values can overlap the other calls; inactive = below that.
Experiment: Bmi1 luciferase reporter increase in mESCs, primary screen, esBAF inhibitor project, mouse ES cells, Bmi1 luciferase knock-in, single point (AID 602393);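 note: 0% = median of the plate's neutral control wells and 100% = double that signal; a rise in the Bmi1 reporter signal indicates esBAF inhibition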
Settings: 24 h, at 12.5 µM, active compounds read high, 100% = twice the neutral-well signal
Compound O=C(C1CCCC1)N1[C@H](CO)[C@H]2c3ccccc3N(S(=O)(=O)c3ccccc3)C[C@H]21 has a reporter increase of -4.06%. C[C@H](CO)N1C[C@H](C)[C@@H](CN(C)S(=O)(=O)c2ccc(F)cc2)OCCCC[C@H](C)Oc2ccc(NC(=O)CCCN(C)C)cc2C1=O showed a reporter increase of -3.29%. Compound COc1ccccc1-c1cccc(-c2nc(C(=O)N3CCN(C)CC3)cc3c2[C@H](CCO)N([S@@](=O)C(C)(C)C)C3)c1 has a reporter increase of -0.462%. In the case of CO[C@H]1CC[C@@H]2CCOc3c(C#N)cccc3C(=O)N(C)C[C@H](C)C(=O)N(C)C[C@H]1O2, the reporter increase is reported as 4.38%. With Cc1csc(NC(=O)C2=COCCO2)n1 the reporter increase was 39.3%. Work on CCC(=O)N1C[C@@H](C)[C@H](OC)CN(C)C(=O)c2ccc(NC(=O)Nc3ccccc3)cc2OC[C@@H]1C yielded a reporter increase of -0.74%. COc1ccc(C(=O)Nc2ccnn2C2CCN(Cc3ccncc3)CC2)cc1 gave a reporter increase of 4.74%. For Cc1ccccc1OCC(=O)Nc1nc(C)c(C(=O)N(C)C)s1, the reporter increase was 9.35%. In the case of COc1cc(NC(=O)CCNC(=O)Cn2ccc3ccccc3c2=O)cc(OC)c1OC, the reporter increase is reported as 52.2% (active). In the case of COc1ccccc1-c1cn(CC[C@H]2CC[C@H](NC(=O)Cc3ccccn3)[C@H](CO)O2)nn1, the reporter increase is reported as 0.363%. CCCNC(=O)N(C)C[C@H]1Oc2cc(-c3ccncc3)ccc2S(=O)(=O)N([C@H](C)CO)C[C@H]1C gave a reporter increase of 0.442%. Cc1cc(NC(=O)CSc2nc3c(cc2C#N)CCCCC3)no1 gave a reporter increase of -7.82%. In the case of O=C(c1cc(COc2ccc(F)c(F)c2)on1)N1CCOCC1, the reporter increase is reported as 37.7%. Work on Cc1ccccc1CC1(CO)CCCN(C(=O)c2cc(-c3ccccc3)no2)C1 (stereo unspecified) yielded a reporter increase of -3.48%. Work on C[C@@H]1CN([C@H](C)CO)S(=O)(=O)c2ccc(C#CCN(C)C)cc2O[C@@H]1CN(C)C(=O)C1CCCCC1 yielded a reporter increase of -0.287%. In the case of O=C(C[C@H]1C=C[C@H](NC(=O)C2CCC2)[C@H](CO)O1)NCCCN1CCOCC1, the reporter increase is reported as 1%. With O=C(NC(=S)Nc1ncccn1)c1ccccc1Br the reporter increase was 44.5% (active). Compound C[C@@H]1CCCCO[C@H](CN(C)S(=O)(=O)c2ccccc2)[C@H](C)CN([C@@H](C)CO)C(=O)c2cc(N(C)C)ccc2O1 has a reporter increase of -0.863%. For Cc1cc(/C=C2/SC(=O)N(CC(=O)OC(C)C)C2=O)c(C)n1C, the reporter increase was 83.5% (active). COc1ccc(NC(=O)Nc2ccc3c(c2)C(=O)N([C@@H](C)CO)C[C@@H](C)[C@H](CN(C)C(=O)CCC(F)(F)F)OCCCC[C@@H](C)O3)cc1 showed a reporter increase of 11%. Compound COCC(=O)N1C[C@@H]2[C@H](c3ccccc31)[C@@H](CO)N2C(=O)C1CC1 has a reporter increase of -6.95%. In the case of CC(=O)Nc1cccc(-c2csc(Nc3cccc(C)n3)n2)c1, the reporter increase is reported as 51.5% (active). In the case of CCOc1ccc(-n2c(SCC(=O)Nc3ccc(OC)cc3)nc3sc4c(c3c2=O)CCN(C)C4)cc1, the reporter increase is reported as 1.84%. With CCOC(=O)c1c(C)nc2c(c1C)c(=O)oc1ccccc12 the reporter increase was 43.1% (active). In the case of COc1ccc(-c2csc(Nc3ccc(O)cc3)n2)cc1, the reporter increase is reported as 78.7% (active). With CCCNC(=O)N(C)C[C@H]1Oc2ncc(C#C[C@@H](C)O)cc2C(=O)N([C@@H](C)CO)C[C@@H]1C the reporter increase was -6.34%. O=C(NCCc1c[nH]c2ccccc12)c1cccc(Br)c1 gave a reporter increase of 11.6%. For C/C=C/c1cnc2c(c1)C(=O)N([C@H](C)CO)C[C@H](C)[C@@H](CN(C)S(=O)(=O)c1ccccc1F)O2, the reporter increase was 0.934%. With COc1cc(NC(=O)c2ccc(-c3csc(C)n3)cc2)c(OC)cc1Cl the reporter increase was 23.9%. Compound C[C@@H]1CN([C@H](C)CO)C(=O)c2cccc(NS(=O)(=O)c3ccc(F)cc3)c2O[C@@H]1CN(C)S(=O)(=O)c1ccc(Cl)cc1 has a reporter increase of 0.559%. O=C(OCCN1C(=O)c2ccccc2C1=O)Oc1ccccc1 showed a reporter increase of -11.2%. COc1ccc(Nc2ncnc3ccc(Br)cc23)c(OC)c1 gave a reporter increase of -66.9%. For Cc1ccc(NC(=O)c2cc3ccccc3o2)cc1, the reporter increase was 52.9% (active). COCCN1CCN(C(=O)c2cc(COc3ccc(F)cc3Cl)on2)CC1 showed a reporter increase of -1.67%. For Cc1cccc(S(=O)(=O)N2C[C@H]3[C@@H](c4ccccc42)[C@H](CO)N3Cc2ccc3c(c2)OCO3)c1, the reporter increase was -3.41%. C[C@H](CO)N1C[C@H](C)[C@H](CN(C)C(=O)CCC(F)(F)F)OCCCC[C@H](C)Oc2ccc(NS(=O)(=O)c3ccc(F)cc3)cc2C1=O gave a reporter increase of -0.446%. With CCC(CC)c1nnc(NC(=O)C2=COCCO2)s1 the reporter increase was 53.6% (active). COc1ccc(NC(=O)Nc2ccc3c(c2)C(=O)N([C@H](C)CO)C[C@H](C)[C@@H](CN(C)C(=O)Nc2ccc(OC)cc2)OCCCC[C@H](C)O3)cc1 gave a reporter increase of 3.33%. Compound CCNC(=O)[C@H]1[C@H](CO)[C@H]2Cn3c(ccc(/C=C/c4ccccc4)c3=O)[C@@H]1N2C(=O)C1CCC1 has a reporter increase of 0.423%. For CS(=O)(=O)N1CCc2cc(C(=O)Nc3ccccc3)ccc21, the reporter increase was 47.5% (active). O=C(N/N=C\c1cccc(Br)c1)c1ccccc1-n1cccc1 gave a reporter increase of 3.44%. In the case of Cc1cc(-c2cccs2)nc(-n2cccc2)n1, the reporter increase is reported as 17.4%. Compound COc1ccc(S(=O)(=O)N(C)C[C@@H]2OCCCC[C@H](C)Oc3ccc(NC(=O)Nc4ccccc4)cc3C(=O)N([C@H](C)CO)C[C@H]2C)cc1 has a reporter increase of 6.53%. For N#Cc1ccc(C2N=C(c3ccccc3)NO2)cc1 (stereo unspecified), the reporter increase was 65.2% (active). With O=C(O)CSc1nnc(-c2ccc3c(c2)OCO3)n1-c1ccccc1 the reporter increase was 19.1%. C[C@H](CO)N1C[C@H](C)[C@@H](CN(C)Cc2ccccc2C(F)(F)F)OCc2cn(nn2)CCCC1=O showed a reporter increase of -1.8%. Compound CCn1nccc1C(=O)Nc1ccc(S(=O)(=O)NC23CC4CC(CC(C4)C2)C3)cc1 has a reporter increase of 14.5%. For O=C(Nc1ccon1)c1nc[nH]c1C(=O)NCc1ccccc1, the reporter increase was -6.72%. Cc1ccnc(NC(=O)CNC(=O)c2ccccc2)c1 showed a reporter increase of 20.5%. Work on CC(=O)Nc1ccc(S(=O)(=O)Nc2ccc(N3CCOCC3)c(F)c2)cc1 yielded a reporter increase of 0.869%. For C[C@H](CO)N1C[C@H](C)[C@H](CN(C)Cc2ccncc2)Oc2ccc(NC(=O)C3CCCCC3)cc2CC1=O, the reporter increase was 4.88%.

— PubChem BioAssay AID602393 (Broad Institute, 2012)
